The campaign covered roughly 48,000 compounds. About 13,000 (27%) showed an effect of 50% or more. The list shows a part of the results.
These compounds were tested on Wolbachia pipientis (assay: Anti-Wolbachia Cell-Based Screen). Details: 5 µM.
Format: functional
Set-up: scale not given: in the data most compounds retested in dose-response had high values
For `CC(C1CCN(Cc2cccc(OC(F)F)c2)CC1)N1CCOCC1` (stereo not given), the “Percent Effect” value was 4.738%. With `Cc1ccc(CN2C[C@@H]3[C@@H](C(=O)NCC4CC4)CCS(=O)(=O)[C@@H]3C2)cc1.O=C(O)C(F)(F)F` the “Percent Effect” value was 110.7%. In the case of `CN(CCc1ccccn1)C(=O)C1Cc2ccccc2CN1C` (stereo not given), the “Percent Effect” value was 6.694%. With `CC(C)(O)CCc1cccc(C(=O)N2CCC3(CCOCC3)CC2)c1` the “Percent Effect” value was -3.198%. `O=C(Nc1ccccc1F)N(CCO)Cc1ccsc1` was tested, and the “Percent Effect” value was -6.968%. `CC(C)CNC(=O)CCN1C(=O)CCc2cc(F)ccc21` was tested, and the “Percent Effect” value was -21.96%. For `CC(=O)N1C[C@H]2CNC[C@@]2(C(=O)NCCOc2ccccc2F)C1`, the “Percent Effect” value was -24.48%. In the case of `CC(C)c1cc(C(=O)NCCn2nnc3ccccc32)no1`, the “Percent Effect” value was -3.58%. With `COc1ccc(N(C)C(=O)C2CN(C)CCO2)cc1Cl` (stereo not given) the “Percent Effect” value was 4.765%. In the case of `CC(C)CN(Cc1ccc(O)c(C(=O)O)c1)Cc1ccccn1`, the “Percent Effect” value was -5.995%. For `CCOCC1CN(C(=O)c2ccnnc2)Cc2cnn(C)c21` (stereo not given), the “Percent Effect” value was 100.5%. `CCOC(=O)N1CCN(C(=O)C(C)n2ccnc2C(C)C)CC1` (stereo not given) was tested, and the “Percent Effect” value was -18.05%. In the case of `COCCC1(CO)CCCN(C(=O)c2cccnc2OC)C1` (stereo not given), the “Percent Effect” value was -0.7359%. For `CC(C)n1cc(CN2CCCN(C(=O)CN3CCCC3=O)CC2)cn1`, the “Percent Effect” value was 122.9%. For `CC(Oc1ccccc1C(F)(F)F)C(=O)NCCNC(=O)C1CC1` (stereo not given), the “Percent Effect” value was -69.67%. With `O=C(NCCN1CCOCC1)c1cc(-c2ccc(Cl)s2)[nH]n1` the “Percent Effect” value was 11.57%. In the case of `Cc1cc(CS(=O)(=O)NC2CCCCC2)on1`, the “Percent Effect” value was 4.481%. In the case of `O=C(Cc1cccs1)NC1CCN(c2cccc(F)c2)CC1`, the “Percent Effect” value was -15.75%. In the case of `CN(C)CCOCC1CN(C(=O)c2ccccn2)Cc2ccnn2C1` (stereo not given), the “Percent Effect” value was -6.376%. With `O=C(NCC1CCOC1)c1csc(Cc2ccccc2)n1` (stereo not given) the “Percent Effect” value was 5.242%. With `COCc1cncc2c1CCN(C(=O)c1cscn1)C2` the “Percent Effect” value was 104.1%. `O=C(COc1ccc(C(F)(F)F)cc1)NS(=O)(=O)c1cccnc1` was tested, and the “Percent Effect” value was -2.745%. With `COc1ccccc1-c1ccc(C(=O)N2C[C@H]3CC[C@@H]2CN(C)C3)cc1` the “Percent Effect” value was 3.488%. In the case of `Cc1cc(C)n(CCN2CCN(C(=O)c3cc4ccccc4o3)CC2)n1`, the “Percent Effect” value was 9.033%. With `Cc1nonc1C(=O)N1CCc2c(ncn2CCc2ccccc2)C1` the “Percent Effect” value was 7.043%. `Cl.OC[C@H]1CC[C@]2(CC1)CN(Cc1ccccn1)Cc1ccccc1O2` was tested, and the “Percent Effect” value was -8.81%. For `Cc1nc(C)n(CC2CCCCN2CC(=O)Nc2cccnc2)n1` (stereo not given), the “Percent Effect” value was -1.265%. For `Cc1occc1C(=O)N1CCC2(CC1)CN(Cc1nccs1)CCO2.O=C(O)C(F)(F)F`, the “Percent Effect” value was -1.97%. `Cc1ccccc1CNC(=O)N1C[C@H]2C[C@H](C(=O)N3CCCC3)[C@@H](C1)O2` was tested, and the “Percent Effect” value was 2.79%. With `Cc1nn(C)cc1NC(=O)CN1CCC(Oc2cnccn2)CC1` the “Percent Effect” value was 129.5%. With `COCCNc1ncc(-c2cc(C)no2)c(-c2ccco2)n1` the “Percent Effect” value was 96.17%. In the case of `COc1ccc(C(=O)Nc2cccc(SC)c2)c(OC)n1`, the “Percent Effect” value was 175.2%. With `O=C(NCCc1cccc(Cl)c1)C1CCOCC1` the “Percent Effect” value was 2.096%. With `O=C(O)C(=O)O.c1ccc2c(c1)SCCC2NCc1ccc(N2CCOCC2)cc1` (stereo not given) the “Percent Effect” value was -0.4171%. For `O[C@@H]1CN(Cc2cccnc2)C[C@H]1Oc1ccccc1`, the “Percent Effect” value was 103.4%. `Cc1cc(CN(C)C(=O)NC2CCN(S(C)(=O)=O)CC2)no1` was tested, and the “Percent Effect” value was -12.59%. With `COCCC(=O)N1CCCC1c1cccc(C)c1C` (stereo not given) the “Percent Effect” value was 3.518%. `Cc1cc(C)n(CC2CCCN2CCCS(N)(=O)=O)n1` (stereo not given) was tested, and the “Percent Effect” value was -6.761%. In the case of `CNC(=O)c1ccc(C2CN(C(=O)c3coc(C)n3)CCO2)nc1` (stereo not given), the “Percent Effect” value was 128.9%. With `COc1cccc(-c2cc(NCc3nccn3C)n(C)n2)c1` the “Percent Effect” value was -16.42%. For `Cc1ccc(S(=O)(=O)N2CC[C@@H]3C[C@H](NC(=O)c4n[nH]cc4Cl)[C@@H]32)cc1`, the “Percent Effect” value was 97.43%. In the case of `COc1cccc(CN2CCC3(CC2)CCN(c2ncc(F)cn2)C3)c1.O=C(O)C(F)(F)F`, the “Percent Effect” value was 3.548%. For `O=C(Nc1ncn(CC(=O)N2CCCCCC2)n1)C1CCCO1` (stereo not given), the “Percent Effect” value was -2.557%. `O=C(CCn1cncn1)NC1CCc2nccn2C1` (stereo not given) was tested, and the “Percent Effect” value was 104.2%. For `O=C(NCc1cccc(F)c1)N1CCC2(CC(=O)N(c3ccsc3)C2)C1` (stereo not given), the “Percent Effect” value was 6.273%. In the case of `Cc1n[nH]c(CN2CCN(CC3CC3)[C@@H]3CS(=O)(=O)C[C@@H]32)n1`, the “Percent Effect” value was 6.272%. With `Cc1c(C(=O)N(C)CC(F)(F)F)nnn1-c1ccccc1Cl` the “Percent Effect” value was -1.465%. `COC(=O)c1ccc(NC2CCN(CC(F)(F)F)C2=O)cc1C` (stereo not given) was tested, and the “Percent Effect” value was 4.628%. `O=C(N1CCCC1)N1C[C@@H]2CN(Cc3ccoc3)CCO[C@@H]2C1` was tested, and the “Percent Effect” value was 26.69%. In the case of `COc1ccc(CNC2CCc3ncnn3C2)cc1OCC1CC1` (stereo not given), the “Percent Effect” value was 83.43%. For `N#Cc1ccc(N2CCN(C(=O)c3cc(C4CC4)[nH]n3)CC2)c(F)c1`, the “Percent Effect” value was -1.136%. In the case of `COc1ccc(NC(=O)Cn2nc(C)c(C)cc2=O)c(OC)c1`, the “Percent Effect” value was -17.24%. For `COCCC(=O)NCCn1nc(C2CCNC2)c2cccnc21.Cl` (stereo not given), the “Percent Effect” value was 104.9%. For `Cc1cncc(C(=O)N2CCN(c3cnn(C)c(=O)c3)CC2)c1`, the “Percent Effect” value was -23.7%. With `CCc1nc(CN2CCCC(Nc3ncnc4ccsc34)C2)no1` (stereo not given) the “Percent Effect” value was 25.2%. For `COCCCC1CCCN(C(=O)CCc2cc(O)no2)C1` (stereo not given), the “Percent Effect” value was -11.88%. `O=C(c1cn(CC(=O)N2CCCCCC2)c2ccccc12)C1CC1` was tested, and the “Percent Effect” value was -6.817%. `CCc1cnc(C)nc1NCc1cnc2c(c1)CCC2` was tested, and the “Percent Effect” value was 83.93%. In the case of `CNc1nc(C2CCCN2)nc2c1CCN(S(=O)(=O)C1CCCCC1)C2.Cl` (stereo not given), the “Percent Effect” value was 89.64%. For `Cc1ccc2cc(C3(O)CCN(C(=O)[C@@H]4CCCCN4)CC3)ccc2n1`, the “Percent Effect” value was -9.232%. In the case of `CCCn1[nH]cc/c1=N\C(=O)CN1CCCC1c1c(C)nn(C)c1C` (stereo not given), the “Percent Effect” value was -11.65%. With `COc1ccc(Br)c(C(=O)NCCNc2ccc(C(F)(F)F)cn2)c1` the “Percent Effect” value was 2.511%. With `CCc1noc(CNC2CCCN(Cc3noc(C4CC4)n3)C2)n1` (stereo not given) the “Percent Effect” value was 122.3%. With `CN(Cc1ccccc1)C1(C(=O)NC(C)(C)CO)Cc2ccccc2C1` the “Percent Effect” value was 8.937%. In the case of `Fc1cnc(N2CCCC3(CCN(c4ncccn4)C3)C2)nc1` (stereo not given), the “Percent Effect” value was 88.49%. `Cn1nc2c(c1NC(=O)c1cccs1)CCC2` was tested, and the “Percent Effect” value was 116%. `O=C(O)C(F)(F)F.O=S(=O)(C1CC1)N1Cc2[nH]nc(COCC3CC3)c2C1` was tested, and the “Percent Effect” value was -8.849%. With `CCc1ccc(C(=O)N2CC[C@](C)(O)C(C)(C)C2)[nH]1` the “Percent Effect” value was -18.68%. In the case of `Cc1cc(N(Cc2cccnc2)C2CC2)n2nc(C(F)(F)F)nc2n1`, the “Percent Effect” value was 19.73%. For `CSC(CNS(N)(=O)=O)c1cccc(Cl)c1` (stereo not given), the “Percent Effect” value was -15.56%. For `CCNC(=O)c1cc(OC)c(OC)cc1N(C)S(C)(=O)=O`, the “Percent Effect” value was -20.94%. In the case of `N#Cc1ccc(C(=O)NCCCNc2ccc(C(F)(F)F)cn2)cc1`, the “Percent Effect” value was -7.343%. With `CS(=O)(=O)N1C[C@H](NC(=O)c2ccno2)[C@@H]2OCCC[C@@H]21` the “Percent Effect” value was 97.34%. `Cc1nc(-c2ccc(S(=O)(=O)N3CCC=C(F)C3)cc2)co1` was tested, and the “Percent Effect” value was 3.194%. In the case of `COCC1c2nnn(CC3CC3)c2CCN1C(=O)c1cnccn1` (stereo not given), the “Percent Effect” value was -15.7%. With `O=C1CCC2(CCCN(C(=O)c3ccc[nH]3)C2)CN1CCc1c[nH]cn1` (stereo not given) the “Percent Effect” value was -3.691%. For `CS(=O)(=O)N1CCCN(C(=O)c2ccc(Cn3ccccc3=O)o2)CC1`, the “Percent Effect” value was 2.265%. For `Cc1noc(C)c1C(=O)NCCN1CCN(S(C)(=O)=O)CC1`, the “Percent Effect” value was 1.414%. With `CCN(Cc1c(F)cccc1Cl)c1cc(C2CCNCC2)nc(C)n1` the “Percent Effect” value was 117.3%. `CS(=O)(=O)c1nnc(NC(=O)CCc2cccs2)[nH]1` was tested, and the “Percent Effect” value was 5.426%. In the case of `CCC(CNC(=O)c1ccc(Br)o1)N1CCc2ccccc2C1` (stereo not given), the “Percent Effect” value was -5.246%. For `Cc1ccc(C(=O)NS(=O)(=O)c2ccccc2C)c(=O)[nH]1`, the “Percent Effect” value was -8.925%. With `CC(=O)N1CCC(NC(=O)Cc2csc(C(C)(C)C)n2)CC1` the “Percent Effect” value was -8.702%. For `Cc1ncc(CN2CCC(CNS(=O)(=O)C3CC3)C2)cn1` (stereo not given), the “Percent Effect” value was -9.849%. With `CN(CCCc1cnn(C)c1)Cc1cc2n(n1)CCCNC2` the “Percent Effect” value was 97.92%. `CC(CNC(=O)Nc1ccc(N(C)C)nc1)Cn1cccn1` (stereo not given) was tested, and the “Percent Effect” value was 10.01%. With `O=C(NCCCN1CCCCC1)c1ccc(-n2ccc3ccccc32)s1` the “Percent Effect” value was -1.697%. For `CS(=O)(=O)CCC(=O)N1CCC2(CCCN(C3CCOCC3)C2=O)C1` (stereo not given), the “Percent Effect” value was -5.583%. For `Cc1ccc(-c2nnc(CN3CC[C@H](CO)[C@@H](O)C3)o2)n1C`, the “Percent Effect” value was -9.968%. With `CCC[C@H]1CN(CCS(C)(=O)=O)C[C@@H]1NC(=O)c1ccccc1F` the “Percent Effect” value was -18.99%. With `O=c1c(CN2CCCCCC2)coc(O)c1CN1CCCCCC1` the “Percent Effect” value was 87.67%. For `CC(C)C(=O)NC1CCCc2nc(N3CCOCC3)ncc21` (stereo not given), the “Percent Effect” value was 72.33%. For `Cc1cccnc1NC(=O)C1CCN(C(C)C(=O)NC(C)(C)C)CC1` (stereo not given), the “Percent Effect” value was -8.313%. `O=C(NCc1ccco1)[C@@H]1COC[C@H]2CN(c3ncc(F)cn3)C[C@H]21.O=C(O)C(F)(F)F` was tested, and the “Percent Effect” value was 0.4075%. With `Cc1nn(CC(=O)N2CCCC2Cn2cccn2)c(C)c1Cl` (stereo not given) the “Percent Effect” value was -2.085%. `NC1CCN(c2nccn3c(=O)[nH]nc23)CC1` was tested, and the “Percent Effect” value was 124.1%. For `Cn1cc(C2CCCN2C(=O)c2cnc(-c3cccs3)s2)cn1` (stereo not given), the “Percent Effect” value was 79.27%. With `Cn1cc(C2(C)CN(C(=O)Nc3ccccc3F)CCO2)cn1` (stereo not given) the “Percent Effect” value was 1.448%. `Cc1cnc(N2CC[C@@H]3O[C@H](COCc4ccccn4)CC[C@@H]32)nc1.O=C(O)C(F)(F)F.O=C(O)C(F)(F)F` was tested, and the “Percent Effect” value was -4.87%. `CC(C)c1nccn1C1CCCN(C(=O)c2cnc[nH]2)C1` (stereo not given) was tested, and the “Percent Effect” value was -3.09%.

Source: ChEMBL document CHEMBL3988442, “University of Dundee, Small-Polar-MMV Screening Library” (2021)
